Data reported in PubChem BioAssay (EPA / NIEHS).
The source made the active and inactive calls. Rule for the calls: active = hit-call score of the fitted dose curve at least 0.9, where 1 is the maximum; inconclusive = response in the unintended direction; inactive = score below 0.9.

These compounds were tested against Androgen Receptor/SRC-1 Co-activator, AR (gene 367) (UniProt P10275) (assay: OT_AR_ARSRC1_0960: Odyssey Thera (OT) 16-hour HEK293T Protein-Complementation Assay for Androgen Receptor/SRC-1 Co-activator (AID 2283353);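 note: actives raise the signal above DMSO so potency reflects increased AR and SRC-1 complex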).
Sequence of Androgen Receptor/SRC-1 Co-activator, AR (gene 367) (P10275 whole entry, looked up, the tested form may be a part): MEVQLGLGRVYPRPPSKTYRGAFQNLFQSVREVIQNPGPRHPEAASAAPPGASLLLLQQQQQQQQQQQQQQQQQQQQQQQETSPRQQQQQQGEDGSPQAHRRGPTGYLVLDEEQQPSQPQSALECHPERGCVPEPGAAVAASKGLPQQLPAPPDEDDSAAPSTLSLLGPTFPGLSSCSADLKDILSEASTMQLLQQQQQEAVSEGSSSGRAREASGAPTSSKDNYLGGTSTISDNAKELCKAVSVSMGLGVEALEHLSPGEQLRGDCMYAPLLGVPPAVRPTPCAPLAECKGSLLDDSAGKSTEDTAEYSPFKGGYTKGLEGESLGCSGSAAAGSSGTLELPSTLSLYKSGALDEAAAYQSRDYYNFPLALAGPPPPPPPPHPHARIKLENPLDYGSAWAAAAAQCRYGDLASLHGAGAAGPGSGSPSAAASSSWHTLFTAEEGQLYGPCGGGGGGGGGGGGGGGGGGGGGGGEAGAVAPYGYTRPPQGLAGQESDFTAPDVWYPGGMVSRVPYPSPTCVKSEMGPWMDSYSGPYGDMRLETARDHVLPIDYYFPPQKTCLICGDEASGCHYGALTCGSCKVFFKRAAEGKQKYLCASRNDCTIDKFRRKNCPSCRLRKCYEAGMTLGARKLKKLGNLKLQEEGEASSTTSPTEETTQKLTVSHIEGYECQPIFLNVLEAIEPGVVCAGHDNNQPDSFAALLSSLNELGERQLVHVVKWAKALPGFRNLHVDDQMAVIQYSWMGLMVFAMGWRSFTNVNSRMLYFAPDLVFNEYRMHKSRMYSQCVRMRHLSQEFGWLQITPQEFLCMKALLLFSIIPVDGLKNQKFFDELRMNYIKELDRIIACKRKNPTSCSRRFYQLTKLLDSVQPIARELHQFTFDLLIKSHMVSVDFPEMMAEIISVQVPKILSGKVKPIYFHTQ
Description: OT_AR_ARSRC1_0960 is a cell-based, single-readout assay that uses HEK293T, a human kidney cell line, with measurements taken at 16 hours after chemical dosing in a 384-well plate.OT_AR_ARSRC1_0960 is one of one assay component(s) measured or calculated from the OT_AR_ARSRC1_0960 assay. It is designed to make measurements of protein fragment complementation, a form of binding reporter, as detected with fluorescence intensity signals by Protein-fragment Complementation technology.Data from the assay component OT_AR_ARSRC1_0960 was analyzed into 1 assay endpoint. This assay endpoint, OT_AR_ARSRC1_0960, was analyzed in the positive analysis fitting direction relative to DMSO as the negative control and baseline of activity. Using a type of binding reporter, measures of receptor for gain-of-signal activity can be used to understand the binding at the pathway-level as they relate to the gene AR. Furthermore, this assay endpoint can be referred to as a primary readout, because the performed assay has only produced 1 assay endpoint. To generalize the intended target to other relatable targets, this assay endpoint is annotated to the nuclear receptor intended target family, where the subfamily is steroidal.
Protein-fragment complementation assay, or PCA, is a method for the identification and quantification of protein-protein interactions. In the PCA, the proteins of interest ("bait" and "prey") are each covalently linked to fragments of a third protein (e.g. DHFR, which acts as a "reporter"). Interaction between the bait and the prey proteins brings the fragments of the reporter protein in close proximity to allow them to form a functional reporter protein whose activity can be measured. The OT AR / SRC-1 assay assessed androgen receptor chemical interactions using a rapidly maturing, intensely fluorescent mutant of YFP known as Venus, rationally dissected into two separate fragments. […] Fusion constructs were transfected into HEK293T cells with a (Gly4Ser)2 linker between the AR/SRC-1 and YFP fragment genes to facilitate complementation when interacting proteins bring fragments into close proximity. The construct is stably expressed in HEK293T cells. […] Images were acquired on an Evotec Opera at 2 wavelengths (488 and 635nm), and the ratio of fluorescence in the nucleus relative to fluorescence in the cytoplasm (N/C Ratio) in the 488nm channel was calculated for a minimum of 400 cells per image. Both agonists and antagonists of the AR receptor induce nuclear translocation to varying degrees. […] The OT AR/SRC-1 assay was also run for 16 hours (see description for OT_AR_ARSRC1_0960).
With `O=Nc1ccc(Nc2ccccc2)cc1` the AC50 was 14.2 µM (active). `O=C[C@@H](O)[C@H](O)[C@H](O)CO` was tested, and the outcome was “inactive”. `CCCCC(CC)COC(=O)/C=C\C(=O)OCC(CC)CCCC` (stereo not given) was tested, and the AC50 was 75.5 µM (active). With `C[Si](O[Si](C)(C)C)O[Si](C)(C)C` the outcome was “inactive”. In the case of `CCCCC[Si](OCC)(OCC)OCC`, the outcome is reported as “inactive”. `COc1ccc(O)cc1` was tested, and the outcome was “inactive”. In the case of `CCC/C=C/C=O`, the outcome is reported as “inactive”. With `O=c1cc(-c2ccccc2)oc2cc(O)cc(O)c12` the outcome was “inactive”. In the case of `CCCCCCCCCCCCCOS(=O)(=O)O`, the outcome is reported as “inactive”. For `CCCOCC(C)O` (stereo not given), the outcome was “inactive”. For `c1ccc2[nH]ccc2c1`, the outcome was “inactive”. For `NCCCN1CCOCC1`, the outcome was “inactive”. `CCCCCCCCCCCCCCCC(=O)OC[C@H](O)[C@H]1OC(=O)C(O)=C1O` was tested, and the outcome was “inactive”. `CCN(CC)c1ccc(C(=C2C=CC(=[N+](CC)CC)C=C2)c2ccc(S(=O)(=O)O)cc2S(=O)(=O)[O-])cc1` was tested, and the outcome was “inactive”. With `BrC1CCC(Br)C(Br)CCC(Br)C(Br)CCC1Br` (stereo not given) the AC50 was 19.6 µM (active).
